These results are taken from PubChem BioAssay.

Experiment [1] in a line: hESC survival regulators, cell-based (AID 493140; call rule not given here;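 note: cells exposed to compounds for four days before counting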). As to conditions: human embryonic stem cell survival screen; stronger effect = higher value.
A short description of experiment [2]: Cy5 fluorescence interference with SSB-bound oligo, artefact control for HCV NS3 helicase inhibitor project, biochemical, NIH Clinical Collection, E. coli SSB (AID 743268; call rule not given here).
Experiment [3] has as its target Single-stranded DNA-binding protein (Escherichia coli (strain K12)) (UniProt P0AGE0). As to the kind of experiment: E. coli SSB displacement from DNA, counter-screen for HCV NS3 helicase inhibitor project, biochemical, fluorescence polarization, NIH Clinical Collection (AID 743271; in the data active = inhibition above about 28%). Particulars: stronger effect = higher value, concentration not given here.
The nature of experiment [4]: fluorescence interference in NS3h assay format, artefact control for HCV NS3 helicase inhibitor project, biochemical, NIH Clinical Collection (AID 743272; call rule not given here;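 note: HCV NS3 helicase with a Cy5 labelled single stranded DNA probe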). Particulars: fluorescence interference counterscreen, stronger effect = lower value. For orientation: Counterscreens check selectivity or assay interference.
The test system of experiment [5] is F380Y. The experiment can be described thus: modulators of BK channel variants, profiling panel, selectivity assay, cell-based, U2OS BacMam, thallium flux, beta subunits (AID 1259406).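 Note: initial slope of Thallos dye fluorescence rise after thallium is added; log ratio against the mean of 0.3% DMSO vehicle wells on the same plate.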 Particulars: at 30 µM.
The test system of experiment [6] is F380Y/beta1. Described as above. As to conditions: at 30 µM.
In experiment [7] the test system is F380Y/beta2Delta. The experiment is described as above. Particulars: at 30 µM.
Experiment [8] deals with F380Y/beta4. Described as above. As to conditions: at 30 µM.
The target of experiment [9] is Calcium-activated potassium channel subunit alpha-1 (Homo sapiens) + Leucine-rich repeat-containing protein 26 (Homo sapiens) (UniProt Q12791+Q2I0M4). Described as above. Particulars: F380Y/Slo1WT/gamma1, at 30 µM.
The test system of experiment [10] is R275C. The description is as above. As to conditions: at 30 µM.
The test system of experiment [11] is R275C/beta1. Described as above. Particulars: at 30 µM.
The test system of experiment [12] is R275C/beta2Delta. Described as above. Particulars: at 30 µM.
The subject of experiment [13] is R275C/beta4. The description is as above. As to conditions: at 30 µM.
Experiment [14] deals with R275C/Slo1WT/beta2. The description is as above. Particulars: at 30 µM.
Experiment [15] is described as follows: growth inhibition of DIPG glioma cells, dose response, cell-based, JHH-DIPG-1, MIPE4.0, CellTiter-Glo, qHTS (AID 1347062; cut-off not given, nearly all actives have AC50 up to about 27 µM). Particulars: JHH-DIPG-1 viability, CellTiter-Glo ATP luminescence. Background: Cellular ATP, detected with luciferase, serves as a proxy for viable cell number.
Experiment [16] is described as follows: growth inhibition of DIPG glioma cells, dose response, cell-based, SU-DIPG-XIII, MIPE5.0, CellTiter-Glo, qHTS (AID 1347064; cut-off not given, nearly all actives have AC50 up to about 23 µM). Particulars: SU-DIPG-XIII viability, CellTiter-Glo ATP luminescence.
The nature of experiment [17]: phospholipid biosynthesis inhibitors in animal cells, primary screen, cell-based, LOPAC library, screen 4 (AID 1347384; call rule not given here). Particulars: phospholipid biosynthesis inhibition screen, at 10 µM.
Experiment [18] in a line: LFS_MB_P medulloblastoma growth inhibition, cell-based, chromothripsis tumors, cisplatin or BGB combos (AID 1671449; in the data active = inhibition above about 80%;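 note: cells exposed for 96 hours; 0% = vehicle DMSO and 100% = killing by high DMSO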). Particulars: LFS_MB_P medulloblastoma cells.
Experiment [19] is described as follows: HDN33 neuroblastoma growth inhibition, cell-based, chromothripsis tumors, cisplatin or BGB combos (AID 1671450; in the data active = inhibition above about 80%;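 note: cells exposed to compound for four days; 0% = vehicle DMSO and 100% = cell killing by high DMSO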). Particulars: HDN33 neuroblastoma cells, stronger effect = higher value.
Experiment [20] is described as follows: HTB85 osteosarcoma cell growth inhibition, synergistic combos for chromothripsis tumors, BGB or cisplatin IC20 combos (AID 1671453; in the data active = inhibition above about 80%;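 note: cells exposed for 96 hours before readout; 0% = vehicle DMSO and 100% = high DMSO killing control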). Particulars: HTB85 osteosarcoma cells, drug combinations, stronger effect = higher value.

Structures are written as SMILES. “And” between values parts separate entries of the source, which are not always exact repeats. Identical values can stand only once. Inconclusive results are not listed. Some structures have more than one record in an assay (separate samples or runs), and their calls can disagree. The source made the active and inactive calls.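 Rule for the calls, unless noted: active = thallium flux through the channel raised or lowered by more than 3 SD from vehicle-only wells, actives on both sides; inactive = the rest.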

Calcium-activated potassium channel subunit alpha-1 (Homo sapiens) + Leucine-rich repeat-containing protein 26 (Homo sapiens), sequence (Q2I0M4 whole entry, looked up, one chain of several): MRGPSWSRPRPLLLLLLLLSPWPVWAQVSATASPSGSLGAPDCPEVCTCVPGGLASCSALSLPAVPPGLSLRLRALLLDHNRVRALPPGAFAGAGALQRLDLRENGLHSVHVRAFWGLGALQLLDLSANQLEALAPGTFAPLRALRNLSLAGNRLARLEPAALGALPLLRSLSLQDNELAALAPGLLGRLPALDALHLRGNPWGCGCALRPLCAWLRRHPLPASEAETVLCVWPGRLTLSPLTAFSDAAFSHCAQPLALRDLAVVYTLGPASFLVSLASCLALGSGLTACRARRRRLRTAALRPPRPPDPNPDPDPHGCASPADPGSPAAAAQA

For `C[N+]1(C)CCC(OC(=O)C(O)(c2ccccc2)C2CCCC2)C1` (centres undefined), the survival in experiment [1] is 3.83 (inactive). Also, the fluorescence ratio in [2] was 1.05 (inactive) and 1.06 (inactive); in experiment [4], 1.05 (inactive) and 1 (inactive). Besides, the inhibition in experiment [3] is 1.44% (inactive) and 1.81% (inactive). Also, the log fold change Tl+ flux in [5] is -0.0314 (inactive) and -0.0508 (inactive); in [6], 0.0124 (inactive) and -0.000209 (inactive); in [7] it was 0.0168 (inactive) and -0.0515 (inactive); in experiment [8], -0.00589 (inactive) and 0.00112 (inactive); in [9], -0.0241 (inactive) and -0.0355 (inactive); in experiment [10] it was -0.0259 (inactive) and -0.0857 (inactive). The log fold change Tl+ flux in experiment [11] was 0.0143 (inactive) and 0.0309 (inactive); in experiment [12] it was 0.0449 (inactive) and -0.0318 (inactive); in experiment [13], 0.0451 (inactive) and -0.0272 (inactive); in experiment [14], 0.0815 (active) and 0.0504 (inactive).
Consider `O=S(=O)(c1cccc2cnccc12)N1CCCNCC1`, for which, in [1], the survival was 467 (active). Besides, the compound was called inactive in [15] and in experiment [16].
As to `CC(C)n1c(/C=C/[C@@H](O)C[C@@H](O)CC(=O)O)c(-c2ccc(F)cc2)c2ccccc21`, the survival in experiment [1] was 2.5 (inactive). In addition, the fluorescence ratio in experiment [2] was 1.05 (inactive); in experiment [4] it was 1.03 (inactive). In addition, the inhibition in experiment [3] was 2.57% (inactive). Also, the log fold change Tl+ flux was 0.0848 (inactive) in experiment [5]; 0.0905 (inactive) in experiment [6]; 0.0465 (inactive) in experiment [7]; 8.3e-05 (inactive) in [8]; 0.11 (active) in [9]; -0.0365 (inactive) in [10]. In addition, the log fold change Tl+ flux is 0.145 (active) in [11], 0.135 (active) in [12], 0.103 (inactive) in [13] and 0.0615 (inactive) in [14].
Turning to `CC(C)(C)c1ccc(C(O)CCCN2CCC(C(O)(c3ccccc3)c3ccccc3)CC2)cc1` (centres undefined), in [1], the survival is 3.75 (inactive). Besides, the compound was called inactive in experiment [17].
Turning to `NCCCC(O)(P(=O)(O)O)P(=O)(O)O`, the outcome in experiment [15] and in [16] was inactive.
As for `CC(C)(C)CC(C)(C)c1ccc(OCCOCC[N+](C)(C)Cc2ccccc2)cc1`, the survival in experiment [1] was 0.167 (inactive).
`O=C(O)CCn1c2c(c3ccccc31)C[C@H](NS(=O)(=O)c1ccc(F)cc1)CC2`: the call in experiment [15] was inactive.
For the compound `CC1=C(/C=C/C(C)=C/C=C/C(C)=C\C(=O)O)C(C)(C)CCC1`, the survival in experiment [1] was 10.8 (inactive) and 52.6 (inactive). The fluorescence ratio was 1.01 (inactive) in experiment [2] and 0.99 (inactive) in experiment [4]. Also, the inhibition in experiment [3] was -1.24% (inactive). The compound was classed as inactive in experiment [15], in experiment [16] and in [17]. Besides, the log fold change Tl+ flux in experiment [5] is -0.00963 (inactive); in experiment [6], -0.0325 (inactive); in experiment [7] it was 0.000191 (inactive); in experiment [8], -0.0711 (inactive); in experiment [9], -0.0907 (active); in experiment [10], -0.0306 (inactive). In addition, the log fold change Tl+ flux was -0.0172 (inactive) in experiment [11], 0.0302 (inactive) in experiment [12], 0.00975 (inactive) in experiment [13] and 0.0252 (inactive) in experiment [14].
Turning to `COc1ccc(/C=C/C(=O)Nc2ccccc2C(=O)O)cc1OC`, the fluorescence ratio in experiment [2] was 1.05 (inactive); in experiment [4], 0.99 (inactive). The inhibition in experiment [3] was -1.64% (inactive). Also, the call in experiment [16] and in [17] was inactive. In addition, the log fold change Tl+ flux in experiment [5] was -0.0454 (inactive); in experiment [6] it was -0.00383 (inactive); in experiment [7], -0.0218 (inactive); in [8], -0.0244 (inactive); in experiment [9], -0.0322 (inactive); in [10], -0.0585 (inactive). Also, the log fold change Tl+ flux in experiment [11] was -0.0786 (inactive); in [12], 0.0483 (inactive); in [13], -0.0078 (inactive); in experiment [14] it was 0.0419 (inactive).
Regarding `CN(C)c1nc(N(C)C)nc(N(C)C)n1`, the survival in experiment [1] is 2.92 (inactive). Also, the fluorescence ratio in experiment [2] was 1.08 (inactive); in experiment [4] it was 0.99 (inactive). The inhibition in experiment [3] is 1.81% (inactive); in experiment [18] (at 0.5 µM, stronger effect = higher value) it was -34.2% (inactive) and -27.6% (inactive); in experiment [18] (measured here: combination with BGB IC20, at 0.005 µM) it was -17.9% and -27.7%; in experiment [18] (measured here: combination with BGB IC40, at 0.005 µM), -17.9% and -14.9%; in experiment [18] (measured here: combination with BGB IC40, at 0.05 µM), -9.42% and -37.8%; in experiment [18] (measured here: combination with cisplatin, at 0.5 µM, stronger effect = higher value), -34.2% and -25.4%. The inhibition in experiment [18] (measured here: combination with cisplatin, at 5 µM, stronger effect = higher value) is -44.4% and -48.3%; in experiment [19] (BGB combo, at 5 µM) it was -7.22% and 3.98%; in [19] (at 0.5 µM), 2.99% (inactive) and -25.1% (inactive); in experiment [19] (cisplatin combo, at 5 µM), -6.3% and -2.36%; in experiment [19] (measured here: with BGB IC20 combination, at 0.5 µM), 12.7% and -32.8%; in [19] (measured here: with cisplatin IC20 combination, at 0.5 µM) it was 1.13% and -2.01%. In addition, the inhibition is -11% and -2.53% in experiment [19] (single agent, at 5 µM); -13.6% (inactive) and -3.84% (inactive) in [20] (at 0.5 µM); -29.4% and -7.2% in experiment [20] (measured here: with BGB IC20, at 0.5 µM); -7.32% and 14% in experiment [20] (measured here: with BGB IC20, at 5 µM); -12.3% and -1.06% in [20] (measured here: with cisplatin IC20, at 0.5 µM); 6.76% and 3.22% in experiment [20] (measured here: with cisplatin IC20, at 5 µM). The inhibition in experiment [20] (single agent, at 5 µM) was -2.06% and 11.5%. In addition, the compound was called inactive in experiment [15], in [16] and in experiment [17]. Further, the log fold change Tl+ flux in [5] was 0.0102 (inactive); in experiment [6], 0.0385 (inactive); in [7], 0.00703 (inactive); in experiment [8], 0.0174 (inactive); in experiment [9], 0.0168 (inactive); in experiment [10], -0.00384 (inactive). For the same compound, the log fold change Tl+ flux in experiment [11] is -0.054 (inactive); in [12], -0.0096 (inactive); in [13], -0.000902 (inactive); in experiment [14], 0.0129 (inactive).

Broadly, the inhibition is the relative decrease from the control value, in per cent.
